Compound activity deposited in PubChem by National Center for Advancing Translational Sciences (NCATS).
Shown are actives, neighbours in structure and some others; about 1.2% of the full set was active somewhere.
Giardia FBPA inh: qHTS Assay for Inhibitors of Fructose-1,6-bisphosphate Aldolase from Giardia Lamblia; AID 2451, 2010; 290,000 tested, 0.71% active; Potency, µM (top dose mostly 59.6 µM), for the others: at the top dose activity, negative = inhibition, most hits filed as inhibitors; purified Giardia FBPA; A8B2U2; note: % is set by controls: 0 for no effect and ±100 for the full control effect; nearly all actives have a fitted effect of over 55% in size
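40 nM FBPA preincubated 10 min at RT with compound (up to 57.5 uM final), then substrate plus GAPDH/TPI/NAD/arsenate coupling and diaphorase/resazurin added. Fluorescence read after 20 min at RT, 525/598 nm.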
NS1 function inh: qHTS Assay for Inhibitors of Influenza NS1 Protein Function; Potency, µM (titrated, usually from 46.1 µM), without a hit: top-dose activity, positive = more growth; 270,000 tested, 0.4% active; AID 2326, 2010; calls by dose curve; note: actives are rising curves; nearly all actives have a fitted effect of over 50% in size
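In this qHTS, NS1 from influenza A is expressed in budding yeast, where it slows growth. Cells are switched from glucose to 2% galactose medium (pH 6.0, -URA), treated with compound, and growth recovery is read at OD600.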
LmPK inhibitor: qHTS Assay for Inhibitors of Leishmania Mexicana Pyruvate Kinase (LmPK); purified LmPK, Kinase-Glo ATP luminescence, 1 h; AID 1721, 2009; 290,000 tested, 0.37% active; Q27686; Potency, µM (series often up to 57.5 µM), without a hit: at the highest dose activity change, negative = inhibition, actives largely listed as inhibitors; note: % is set by controls: 0 for no effect and ±100 for the full control effect
Target sequence (Q27686 whole entry, looked up): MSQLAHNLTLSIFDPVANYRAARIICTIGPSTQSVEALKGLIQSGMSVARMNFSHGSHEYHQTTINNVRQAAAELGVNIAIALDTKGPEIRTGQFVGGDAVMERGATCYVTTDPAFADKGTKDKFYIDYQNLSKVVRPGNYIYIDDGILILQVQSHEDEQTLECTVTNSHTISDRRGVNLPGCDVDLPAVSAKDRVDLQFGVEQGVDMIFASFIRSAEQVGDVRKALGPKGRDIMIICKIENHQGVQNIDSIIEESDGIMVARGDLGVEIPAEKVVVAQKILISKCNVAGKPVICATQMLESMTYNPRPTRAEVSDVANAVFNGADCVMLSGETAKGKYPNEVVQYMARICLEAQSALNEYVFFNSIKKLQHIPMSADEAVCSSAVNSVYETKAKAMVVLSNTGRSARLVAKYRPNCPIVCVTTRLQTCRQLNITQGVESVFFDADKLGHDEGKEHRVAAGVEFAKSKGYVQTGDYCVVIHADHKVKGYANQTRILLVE
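Screened at intermediate enzyme activity to detect both inhibitors and activators: LmPK at 0.1 nM, with a 0.5 nM enzyme column as activation reference. PEP 0.5 mM, ADP 0.1 mM; ATP detected by luminescence after 1 h.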
Tb PYK inh: qHTS of Trypanosoma Brucei Inhibitors; pyruvate kinase (Trypanosoma brucei), Q57TT1; TbPYK enzyme, Kinase-Glo Plus ATP luminescence, 45 min; Potency, µM (series often up to 76.8 µM), without a hit: at the highest dose activity, negative = inhibition, usual class: inhibitors; 410,000 tested, 0.12% active; note: % is set by controls: 0 for no effect and ±100 for the full control effect; nearly all actives have a fitted effect of over 50% in size
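Glycolytic pyruvate kinase of T. brucei was incubated with substrate, test compound and 130 uM ADP for 45 minutes at room temperature. Luminescent Kinase-Glo Plus signal was measured after 10 minutes.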
AMA1 RON2 block: qHTS for Inhibitors of AMA1-RON; Towards Development of Antimalarial Drug Lead: Primary Screen; AlphaScreen AMA1-biotinylated RON2 peptide binding; Potency, µM (titrated, usually from 58.2 µM), without a hit: at the highest dose activity change, negative = inhibition, hits mostly inhibitors; 360,000 tested, 0.2% active; AID 720542, 2013;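 note: 0% = vehicle wells and -100% = peptide control; nearly all actives have a fitted effect of over 45% in size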
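AMA1 (3D7) with his tag at 25 nM final met compounds first, then biotinylated RON2 peptide at 25 nM; detection used donor plus acceptor beads, 10 µg/mL apiece, read by AlphaScreen after 30 min at room temperature.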
* hit, by the source's call; u = inconclusive; x = no result given; [ ] = another dose, or the depositor's remark. Unless noted, calls come from the whole dose curve; as a rule, active = well fitted curve in the direction sought with a large enough effect; inconclusive = small, poorly fitted or top-dose-only effect, or another doubt; inactive = no such curve, though single readings can be large; an effect the other way counts as inactive or inconclusive. Potency is the fitted concentration of half-maximal effect.

SMILES | Giardia FBPA inh | NS1 function inh | LmPK inhibitor | Tb PYK inh | AMA1 RON2 block
Nc1ccc(-n2cc(-c3ccccc3)[nH]c2=S)cc1 | 22% | -1% | u | 2.5µM* | 71%
O=C(O)CN(CCN(CC(=O)O)CC(=O)O)CC(=O)O.[Cu] | x | -3% | x | x | x
O=C(Nc1ccc(C(=O)N2CCCC2)cc1)c1ccccc1F | 0% | 4% | 14µM* | u | -5%
Nc1cc(-c2ccncc2)c[nH]c1=O | 1.8µM* | -20% | 9% | u | 8%
Cc1nnc(C(C)C)n1C1C[C@H]2CC[C@@H](C1)N2CC[C@H](NC(=O)C1CCC(F)(F)CC1)c1ccccc1 (stereo partly specified) | x | x | x | 2% | x
COc1ccccc1-n1c(Cc2cccs2)n[nH]c1=S | -8% | x | -20% | u | -26%
CCOc1ccc(NC(=O)CC2S/C(=N/N=C3CCCCCC3)NC2=O)cc1 (stereo unspecified) | x | 0% | -5% | 2% | 135%
O=c1c2ccccc2cnn1CCOc1ccccc1 | -2% | -4% | 13µM* | u | -19%
COc1ccc2c(C(=S)N(C)CC(=O)O)cccc2c1C(F)(F)F | x | x | x | -7% | x
N/C(=N\OC(=O)c1ccco1)c1ccccc1 | 4% | -7% | 22µM* | -18% | 8%
CCCSC1=C(C#N)C(c2cc(OC)ccc2OC)CC(=O)N1 (stereo unspecified) | -2% | 5% | 5% | 2% | 0%
CCc1ccc(C2CC(=O)N3CN(c4ccccc4)CSC3=C2C#N)cc1 (stereo unspecified) | u | -54% | -11% | 4.5µM* | 41%
O=C(Nc1ccccc1F)c1ccc(CSc2ncccn2)cc1 | -5% | 1% | 16µM* | -10% | 0%
Cc1ccccc1NC(=O)CSc1n[nH]c(-c2ccccn2)n1 | u | -8% | -2% | -2% | 8.9µM*
CCOC(=O)C1CCN(C/C=C/c2ccccc2)CC1 | u | -1% | -3% | -1% | -12%
COc1cc(-c2n[nH]c(=S)n2-c2ccc(C)cc2)cc(OC)c1OC | -23% | 1% | 9% | 8.9µM* | 62%
CC1(C)CC[C@]2(C)CC[C@@]3(C)C(=CCC4[C@@]5(C)CCC(O)C(C)(C)C5CC[C@@]43C)C2C1 (stereo partly specified) | 2% | x | x | x | x
COc1cc(OC)c(C2CC(=O)N3CN(c4ccc(C)cc4)CSC3=C2C#N)cc1OC (stereo unspecified) | u | -143% | 8% | 1.6µM* | 11%
CCSC[C@H](NC(=O)[C@H](C)NC(=O)[C@@H](N)Cc1ccc(O)cc1)C(=O)N[C@@H](CC(=O)O)C(=O)N[C@H](C(=O)N[C@@H](C)C(=O)N[C@H](C(=O)N[C@@H](CSCC)C(=O)N[C@H](C(=O)N[C@H](C(=O)N[C@@H](Cc1cnc[nH]1)C(=O)N[C@@H](CCCNC(=N)N)C(=O)N[C@@H](CC(C)C)C(=O)N[C@@H](C)C(=O)NCC(=O)N[C@@H](CC(C)C)C(=O)N[C@@H](CC(C)C)C(=O)N[C@@H](CO)C(=O)N[C@@H](CCCNC(=N)N)C(=O)N[C@@H](CO)C(=O)NCC(=O)NCC(=O)N[C@H](C(=O)N[C@H](C(=O)N[C@@H](CCCCN)C(=O)N[C@@H](CC(N)=O)C(=O)N[C@@H](CC(N)=O)C(=O)N[C@@H](Cc1ccccc1)C(=O)N[C@H](C(=O)N1CCC[C@H]1C(=O)N[C@H](C(=O)N[C@@H](CC(N)=O)C(=O)N[C@H](C(=O)NCC(=O)N[C@@H](CO)C(=O)N[C@@H](CCCCN)C(=O)N[C@@H](C)C(=O)N[C@@H](Cc1ccccc1)C(N)=O)C(C)C)[C@@H](C)O)C(C)C)C(C)C)C(C)C)[C@@H](C)O)C(C)C)[C@@H](C)O)[C@@H](C)O | -1% | x | x | x | x
Cc1ccccc1N1C(=O)c2cc(S(N)(=O)=O)c(Cl)cc2N[C@H]1C | 0%[21.7 µM] | x | x | x | x
N#Cc1c(N)n(-c2ccc(N)cc2)c2nc3ccccc3nc12 | -14% | 0% | -1% | -2% | 1%
Cc1nc(S/C(=C\c2ccc(-c3ccc(C(=O)O)c(Cl)c3)o2)C(=O)O)n[nH]1 | -27% | 4% | -1% | u | 18µM*
CC(=O)Nc1ccc2c(=O)n(-c3ccccc3)sc2c1 | x | x | x | 7.1µM* | -3%
COc1cc(/C=C\C(=O)N2CCC=CC2=O)cc(OC)c1OC | 3%[21.7 µM] | x | x | x | x
CN(C)c1ccc(/C=C(\C#N)c2ccccn2)cc1 | -17% | 2% | 10µM* | u | -1%[11.6 µM]
SMILES | Giardia FBPA inh | NS1 function inh | LmPK inhibitor | Tb PYK inh | AMA1 RON2 block
Cc1ccnc(Nc2nc3ccccc3o2)n1 | 1% | 7% | 22µM* | u | 148%
O=C(O)c1cc(N=Nc2c(O)ccc3ccccc23)cc(C(=O)O)c1 | -17% | 5% | u | 13µM* | -9%
CCn1c(-c2ccc3[nH]c(C)c(C)c3c2)n[nH]c1=S | 0% | -50% | 28µM* | u | 16%
CC1(C)OCC(CSC2=C(SCC3COC(C)(C)O3)C(=O)c3ncccc3C2=O)O1 (stereo unspecified) | 1.8µM* | x | x | x | x
NC(=O)c1ccccc1N/C=C/C(=O)c1ccc(F)cc1 | -7% | -146% | 8.9µM* | -15% | 6%
Cc1nn(-c2ccc3ccccc3c2)c(=O)c2ccccc12 | -3% | -8% | -1% | -6% | 10%
C[C@H](N)[C@H](O)c1ccc(O)c(O)c1 | 7.1µM* | x | x | x | x
Cc1nn(-c2nc3ccccc3[nH]2)c(=O)c2ccccc12 | -5% | x | 7.1µM* | u | -1%
COc1cccc(-c2cn3nc4c(nc3n2)CCCC4)c1 | u | -11% | 11µM* | u | 16%
Cc1ccc(C(=O)/C=C/Nc2ccccc2C(N)=O)o1 | -12% | -20% | -27% | -6% | 2%
COC(=O)[C@H]1C[C@@H]2CC[C@@H](O)C[C@@H]2N1Cc1c(F)cccc1Cl | 0% | x | x | x | x
O=C(COC(=O)c1cccs1)c1ccc2c(c1)OCCO2 | 2% | -117% | 13µM* | u | 4%
COc1ccc(/C=N/Nc2nc(NCc3ccco3)nc(Nc3ccc(OC)cc3)n2)cc1 | -2% | u | -3% | 11% | -14%
Cc1ccc(/C=C/c2onc(C)c2S(=O)(=O)N2CCC(C(=O)N3CCC(N(C)C(C)C)CC3)CC2)cc1 | x | x | x | -5% | x
O=C(NNC(=S)NC(=O)c1ccccc1[N+](=O)[O-])c1ccccc1O | 23% | -1% | 3% | -14% | 0.71µM*
O=C(Nc1nc2ccccc2[nH]1)c1ccccc1OC(F)F | -18% | -14% | u | -5% | 68%
CC1(C)CC(=O)c2cc(-c3nc(-c4ccc(F)cc4)cs3)c(=O)[nH]c2C1 | x | x | x | -1% | x
CC(=O)c1c2c3c(cccc3n(C)c1=O)C(=O)c1ccccc1-2 | 0% | 15% | 3% | -3% | -10%
C(=N\c1nc2ccccc2[nH]1)/c1cccs1 | -3% | -3% | 14µM* | -6% | -6%
Cc1ccsc1C(=O)N/N=C/c1ccc2c(c1)OCO2 | 1% | -14% | 11µM* | u | 21%
Cc1ccc(NCc2ccncc2)c(Br)c1 | u | 2% | -1% | 46% | u
COc1cc(C(=O)Nc2ccc(NC(=O)c3cccc(Cl)c3)nc2)cc(OC)c1OC | 7% | 2% | 5% | -6% | 6%
CCN(Cc1ccccc1)S(=O)(=O)c1ccc(F)c(C(=O)Nc2cc(C(F)(F)F)ccc2Cl)c1 | x | x | x | 5% | x
O=C(c1ccc(Br)o1)N1CCc2ccccc21 | 1% | -5% | 14µM* | x | x
